The record followed here is PubChem BioAssay (EPA / NIEHS).

Several values for one entry are separate records, joined by “and”; a condition that tells them apart may be missing. Equal values may be shown once. Records with an inconclusive call do not appear. A structure can be active in one record and inactive in another. Activity calls are given as the source filed them. How the source made its calls, unless noted: active means hit-call score of the fitted dose curve at least 0.9, where 1 is the maximum; inactive means score below 0.9.

Assay [1] concerns the target human RAR-related Orphan Receptor beta (RORb), RORB (gene 6096) (UniProt Q92753). Put plainly: ATG_RORb_TRANS: Attagene TRANS-FACTORIAL HepG2 Assay for human RAR-related Orphan Receptor beta (RORb) (AID 2283010; active means hit-call score of the fitted dose curve at least 0.9, where 1 is the maximum). In outline: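 Multiplexed transcription-factor reporter assay: HepG2 cells transiently carrying NR-Gal4/GAL4-UAS constructs, 24 h treatment, mRNA quantified by RT-PCR plus capillary electrophoresis fluorescence; activity scored as induction over DMSO.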

Assay [2] deals with Retinoic acid receptor RXR-alpha (Homo sapiens) (UniProt P19793). Kind of assay: ATG_RXRa_TRANS: Attagene TRANS-FACTORIAL HepG2 Assay for human Retinoid X Receptor alpha (RXRa) (AID 2283012; active means hit-call score of the fitted dose curve at least 0.9, where 1 is the maximum). Put shortly: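 Chimeric NR-GAL4 trans-activation in HepG2, 24 h treatment; reporter transcripts quantified by fluorescence on capillary electrophoresis, analysed for upward change from DMSO.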

The target in assay [3] is human Retinoid X Receptor beta (RXRb), RXRB (gene 6257) (UniProt P28702). Kind of assay: ATG_RXRb_TRANS: Attagene TRANS-FACTORIAL HepG2 Assay for human Retinoid X Receptor beta (RXRb) (AID 2283013; active means hit-call score of the fitted dose curve at least 0.9, where 1 is the maximum). In outline: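 After a 24 h incubation with test chemical, transfected HepG2 cells carrying NR-Gal4 fusions and GAL4-UAS reporter transcription units yield RNA whose reporter cDNA is FAM-labelled, HpaI-cut and sized by capillary electrophoresis; increases over DMSO are scored.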

Read-out in assay [4]: E-selectin (Homo sapiens) (UniProt P16581)
Kind of assay: BSK_3C_Eselectin: BioMAP Diversity Plus: 3C Assay for Eselectin Biomarker Activity (AID 2283015).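 On outcome: cell surface E-selectin protein quantified by ELISA 24 h after dosing.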 The note with it: primary human endothelial cells (HUVEC); actives raise or lower the signal. Put shortly:
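ELISA read-out of E-selectin on endothelial monolayers after 24 h chemical treatment. Human umbilical vein primary cells served as the system, with DMSO defining baseline activity for bidirectional fitting.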

Read-out in assay [5]: Interleukin-1 alpha (IL1a), IL1A (gene 3552)
Put plainly: BSK_BE3C_IL1a: BioMAP Diversity Plus: BE3C Assay for Interleukin-1 alpha (IL1a) Biomarker Activity (AID 2283016). The note with it: primary human bronchial epithelial cells; actives raise or lower the signal. In outline: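 Measured in human lung primary bronchial epithelial cells: IL-1a by ELISA at 24 h after dosing, with bidirectional fitting against DMSO.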

Read-out in assay [6]: Monocyte Chemoattractant Protein-1 (MCP1), CCL2 (gene 6347)
Kind of assay: BSK_3C_MCP1: BioMAP Diversity Plus: 3C Assay for Monocyte Chemoattractant Protein-1 (MCP1) Biomarker Activity (AID 2283017). The note with it: primary human endothelial cells (HUVEC); actives raise or lower the signal. In outline:
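ELISA read-out of MCP-1 from human umbilical vein endothelial cell cultures harvested 24 h post-dosing. Gain or loss of signal was fitted relative to DMSO.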

Read-out in assay [7]: Monocyte Chemoattractant Protein-1 (MCP1), CCL2 (gene 6347)
Put plainly: BSK_4H_MCP1: BioMAP Diversity Plus: 4H Assay for Monocyte Chemoattractant Protein-1 (MCP1) Biomarker Activity (AID 2283018). The note with it: primary human endothelial cells (HUVEC); actives raise or lower the signal. Put shortly:
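Primary human umbilical vein endothelium is exposed to chemical for 24 h before MCP-1 is assayed by ELISA. Concentration-response fitted bidirectionally relative to DMSO.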

Read-out in assay [8]: Human Leukocyte Antigen - DR isotype (HLADR), HLA-DRA (gene 3122)
Kind of assay: BSK_3C_HLADR: BioMAP Diversity Plus: 3C Assay for Human Leukocyte Antigen - DR isotype (HLADR) Biomarker Activity (AID 2283019). The note with it: primary human endothelial cells (HUVEC); actives raise or lower the signal. In outline: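 ELISA readout of surface HLA-DR on human umbilical vein endothelium, taken 24 h after chemical treatment. Gain- and loss-of-signal were both fitted relative to DMSO.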

Read-out in assay [9]: Monokine induced gamma interferon (MIG), CXCL9 (gene 4283)
Put plainly: BSK_3C_MIG: BioMAP Diversity Plus: 3C Assay for Monokine induced gamma interferon (MIG) Biomarker Activity (AID 2283021).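 On AC50: MIG protein level measured by immunoassay in the treated endothelial cultures.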 The note with it: primary human endothelial cells (HUVEC); actives raise or lower the signal. Put shortly: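 ELISA-measured MIG in dosed HUVEC 3C cultures at 24 h, analysed by bidirectional fitting with DMSO defining baseline activity.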

In assay [10] the target is human Vitamin D Receptor (VDR), VDR (gene 7421) (UniProt P11473). Kind of assay: ATG_VDR_TRANS: Attagene TRANS-FACTORIAL HepG2 Assay for human Vitamin D Receptor (VDR) (AID 2283022; active means hit-call score of the fitted dose curve at least 0.9, where 1 is the maximum). In outline: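 Steps: transfect HepG2 with GAL4-UAS-driven reporter constructs; dose compounds 24 h; isolate RNA, reverse-transcribe, PCR-amplify with 6-FAM-labelled primer extension and HpaI digestion; quantify fragments by capillary electrophoresis relative to DMSO.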

Assay [11] is described as follows: BSK_3C_SRB: Viability Assessment in the BioMAP Diversity Plus: 3C Assay (AID 2283023).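 Further: fitted both ways against DMSO so a hit may be signal rise or drop.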 The note with it: primary human endothelial cells (HUVEC). Put shortly: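 Absorbance at 560 nm of sulforhodamine B-stained (0.1%) total protein served as a cytotoxicity readout in human umbilical vein endothelial cells, 24 h after chemical treatment. Signal was fitted bidirectionally relative to DMSO.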

Read-out in assay [12]: Matrix Metallopeptidase 1 (MMP1), MMP1 (gene 4312)
Kind of assay: BSK_BE3C_MMP1: BioMAP Diversity Plus: BE3C Assay for Matrix Metallopeptidase 1 (MMP1) Biomarker Activity (AID 2283024). The note with it: primary human bronchial epithelial cells; actives raise or lower the signal. Put shortly:
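In this multiplexed primary-cell system, human bronchial epithelium received chemicals for 24 h before an ELISA for MMP1. Values reflect bidirectional fits normalised to the DMSO baseline.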

Read-out in assay [13]: Pselectin, SELP (gene 6403)
Kind of assay: BSK_4H_Pselectin: BioMAP Diversity Plus: 4H Assay for Pselectin Biomarker Activity (AID 2283026). The note with it: primary human endothelial cells (HUVEC); actives raise or lower the signal. Put shortly:
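Bidirectional fits against DMSO gave the endpoint. Cells: primary human umbilical vein endothelium, chemical-treated for 24 h before ELISA detection of P-selectin.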

Assay [14] is described as follows: BSK_4H_SRB: Viability Assessment in the BioMAP Diversity Plus: 4H Assay (AID 2283027).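 Further: cells exposed to compound for 24 h before staining.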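 On AC50: curves fitted both ways versus DMSO so AC50 may be loss or gain.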 The note with it: primary human endothelial cells (HUVEC). Put shortly: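 Cytotoxicity readout: sulforhodamine B (0.1%) staining of total protein after 10% TCA fixation, measured at 560 nm in human umbilical vein endothelium at 24 h. DMSO set the baseline; fitting was bidirectional.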

Read-out in assay [15]: Thrombomodulin, THBD (gene 7056)
Kind of assay: BSK_3C_Thrombomodulin: BioMAP Diversity Plus: 3C Assay for Thrombomodulin Biomarker Activity (AID 2283029). The note with it: primary human endothelial cells (HUVEC); actives raise or lower the signal. In outline: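 In a multiplexed primary-cell system, human umbilical vein endothelium received chemical and was assayed 24 h later for thrombomodulin by ELISA. Parallel cultures were SRB-stained (0.1% SRB after 10% TCA fixation, read at 560 nm) to flag cytotoxicity.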

For assay [16], the target named is human Thyroid Receptor alpha (THRa1), THRA (gene 7067) (UniProt P10827). Put plainly: ATG_THRa1_TRANS: Attagene TRANS-FACTORIAL HepG2 Assay for human Thyroid Receptor alpha (THRa1) (AID 2283014; active means hit-call score of the fitted dose curve at least 0.9, where 1 is the maximum). Put shortly:
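Reporter transcript induction, read by capillary electrophoresis of 6-FAM-labelled RT-PCR products, reflects activity of a transfected THRa1-Gal4 fusion in HepG2 liver cells. Cells were dosed for 24 h; activity was fitted in the positive direction against DMSO.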

Assay [17] can be described thus: BSK_3C_Vis: BioMAP Diversity Plus: 3C Assay for Morphology Visualization (AID 2283025).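 Further: fitted both ways so gain or loss versus DMSO counts.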 The note with it: primary human endothelial cells (HUVEC). Put shortly: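 Light-microscopy morphology readout, 24 h exposure, human primary umbilical vein endothelium; analysed relative to DMSO with bidirectional fitting.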
Assay [18] in a line: BSK_BE3C_SRB: Viability Assessment in the BioMAP Diversity Plus: BE3C Assay (AID 2283028). The note with it: primary human bronchial epithelial cells. In outline:
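Cells (human bronchial epithelial, primary) are treated with chemicals, and after 24 h the parallel cultures are fixed in 10% TCA. These are then stained with 0.1% SRB and read at 560 nm. Gain or loss of signal is fitted relative to DMSO.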

Assay [19] concerns the target human RAR-related Orphan Receptor gamma (RORg), RORC (gene 6097) (UniProt P51449). Put plainly: ATG_RORg_TRANS: Attagene TRANS-FACTORIAL HepG2 Assay for human RAR-related Orphan Receptor gamma (RORg) (AID 2283011; active means hit-call score of the fitted dose curve at least 0.9, where 1 is the maximum). In outline:
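First, HepG2 liver cells were transfected with GAL4-UAS-driven reporter constructs and the RORg-Gal4 fusion. Next, they were treated with chemical for 24 h. Finally, reporter mRNA was quantified by RT-PCR and capillary electrophoresis, with upward activity fitted against DMSO.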

Read-out in assay [20]: Interleukin-8 (IL8), CXCL8 (gene 3576)
Put plainly: BSK_3C_IL8: BioMAP Diversity Plus: 3C Assay for Interleukin-8 (IL8) Biomarker Activity (AID 2283020). The note with it: primary human endothelial cells (HUVEC); actives raise or lower the signal. In outline: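 Using DMSO-treated wells as the baseline, bidirectional curve fitting was applied to ELISA-measured IL-8 from human umbilical vein endothelial cultures sampled 24 h after compound addition.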

Sequence of human Vitamin D Receptor (VDR), VDR (gene 7421) (P11473 whole entry, looked up, the tested form may be a part): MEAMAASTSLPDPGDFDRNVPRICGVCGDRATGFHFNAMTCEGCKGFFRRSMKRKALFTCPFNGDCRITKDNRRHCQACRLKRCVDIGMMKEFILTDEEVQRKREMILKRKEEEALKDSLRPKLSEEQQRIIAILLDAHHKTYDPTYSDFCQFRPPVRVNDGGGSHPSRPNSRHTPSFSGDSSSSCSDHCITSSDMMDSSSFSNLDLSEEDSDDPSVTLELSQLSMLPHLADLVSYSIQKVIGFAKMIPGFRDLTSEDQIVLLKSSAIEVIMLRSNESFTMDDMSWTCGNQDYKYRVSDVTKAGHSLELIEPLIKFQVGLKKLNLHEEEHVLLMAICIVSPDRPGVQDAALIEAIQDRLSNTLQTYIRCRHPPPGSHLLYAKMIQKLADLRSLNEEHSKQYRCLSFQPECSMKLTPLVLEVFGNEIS
Sequence of human RAR-related Orphan Receptor gamma (RORg), RORC (gene 6097) (P51449 whole entry, looked up, the tested form may be a part): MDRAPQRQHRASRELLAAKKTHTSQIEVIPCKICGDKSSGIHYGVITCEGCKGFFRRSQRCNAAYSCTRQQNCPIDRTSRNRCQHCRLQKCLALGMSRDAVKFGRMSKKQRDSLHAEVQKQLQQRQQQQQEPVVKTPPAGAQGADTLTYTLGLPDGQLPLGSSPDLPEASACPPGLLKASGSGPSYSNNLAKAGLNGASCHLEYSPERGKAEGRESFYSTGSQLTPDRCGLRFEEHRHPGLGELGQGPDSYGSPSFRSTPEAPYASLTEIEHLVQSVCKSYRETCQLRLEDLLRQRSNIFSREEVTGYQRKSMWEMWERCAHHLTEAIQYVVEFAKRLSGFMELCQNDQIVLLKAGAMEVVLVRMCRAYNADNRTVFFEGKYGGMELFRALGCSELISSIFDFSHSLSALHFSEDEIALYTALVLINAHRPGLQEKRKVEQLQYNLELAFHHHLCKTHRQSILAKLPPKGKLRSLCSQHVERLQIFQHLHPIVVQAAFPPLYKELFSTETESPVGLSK
Sequence of human Thyroid Receptor alpha (THRa1), THRA (gene 7067) (P10827 whole entry, looked up, the tested form may be a part): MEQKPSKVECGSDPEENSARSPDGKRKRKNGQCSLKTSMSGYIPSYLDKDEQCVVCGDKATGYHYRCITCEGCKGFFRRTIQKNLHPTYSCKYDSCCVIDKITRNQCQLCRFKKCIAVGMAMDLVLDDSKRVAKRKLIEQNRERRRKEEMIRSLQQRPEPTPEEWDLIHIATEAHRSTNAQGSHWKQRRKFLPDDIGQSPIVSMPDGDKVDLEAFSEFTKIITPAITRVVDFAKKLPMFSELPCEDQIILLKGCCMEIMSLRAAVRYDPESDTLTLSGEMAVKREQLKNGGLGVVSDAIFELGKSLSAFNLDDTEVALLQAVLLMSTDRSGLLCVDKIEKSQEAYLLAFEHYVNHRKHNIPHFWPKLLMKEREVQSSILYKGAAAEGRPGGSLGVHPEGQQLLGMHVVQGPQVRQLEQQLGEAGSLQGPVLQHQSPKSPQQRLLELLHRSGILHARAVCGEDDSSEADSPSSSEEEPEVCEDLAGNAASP
Sequence of human Retinoid X Receptor beta (RXRb), RXRB (gene 6257) (P28702 whole entry, looked up, the tested form may be a part): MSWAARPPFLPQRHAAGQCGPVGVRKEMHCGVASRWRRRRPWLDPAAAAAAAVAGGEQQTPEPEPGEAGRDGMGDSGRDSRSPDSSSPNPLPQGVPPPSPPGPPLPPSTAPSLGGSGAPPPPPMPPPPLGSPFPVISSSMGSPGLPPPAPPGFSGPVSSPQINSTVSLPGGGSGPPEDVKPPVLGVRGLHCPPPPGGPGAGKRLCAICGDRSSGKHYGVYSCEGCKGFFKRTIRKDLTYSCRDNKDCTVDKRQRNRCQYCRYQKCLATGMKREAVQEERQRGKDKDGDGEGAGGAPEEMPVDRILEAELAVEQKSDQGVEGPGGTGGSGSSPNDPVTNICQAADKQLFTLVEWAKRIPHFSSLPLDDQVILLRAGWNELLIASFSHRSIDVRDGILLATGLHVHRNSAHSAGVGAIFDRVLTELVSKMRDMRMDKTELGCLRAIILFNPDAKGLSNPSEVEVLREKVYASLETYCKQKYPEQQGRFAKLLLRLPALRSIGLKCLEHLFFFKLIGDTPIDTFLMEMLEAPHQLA
Sequence of human RAR-related Orphan Receptor beta (RORb), RORB (gene 6096) (Q92753 whole entry, looked up, the tested form may be a part): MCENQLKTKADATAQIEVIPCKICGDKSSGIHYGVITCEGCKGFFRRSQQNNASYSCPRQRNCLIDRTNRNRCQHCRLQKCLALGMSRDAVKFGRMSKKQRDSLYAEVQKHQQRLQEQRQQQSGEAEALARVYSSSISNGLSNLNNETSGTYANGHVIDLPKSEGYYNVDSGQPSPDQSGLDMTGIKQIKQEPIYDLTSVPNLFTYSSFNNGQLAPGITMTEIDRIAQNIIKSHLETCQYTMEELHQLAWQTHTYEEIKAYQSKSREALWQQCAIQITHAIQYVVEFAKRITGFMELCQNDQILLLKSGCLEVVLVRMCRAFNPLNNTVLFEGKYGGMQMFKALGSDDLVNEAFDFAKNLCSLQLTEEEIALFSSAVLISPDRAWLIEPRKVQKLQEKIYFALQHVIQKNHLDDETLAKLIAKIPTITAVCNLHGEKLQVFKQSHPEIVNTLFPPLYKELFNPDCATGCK
Sequence of E-selectin (Homo sapiens) (P16581 whole entry, looked up): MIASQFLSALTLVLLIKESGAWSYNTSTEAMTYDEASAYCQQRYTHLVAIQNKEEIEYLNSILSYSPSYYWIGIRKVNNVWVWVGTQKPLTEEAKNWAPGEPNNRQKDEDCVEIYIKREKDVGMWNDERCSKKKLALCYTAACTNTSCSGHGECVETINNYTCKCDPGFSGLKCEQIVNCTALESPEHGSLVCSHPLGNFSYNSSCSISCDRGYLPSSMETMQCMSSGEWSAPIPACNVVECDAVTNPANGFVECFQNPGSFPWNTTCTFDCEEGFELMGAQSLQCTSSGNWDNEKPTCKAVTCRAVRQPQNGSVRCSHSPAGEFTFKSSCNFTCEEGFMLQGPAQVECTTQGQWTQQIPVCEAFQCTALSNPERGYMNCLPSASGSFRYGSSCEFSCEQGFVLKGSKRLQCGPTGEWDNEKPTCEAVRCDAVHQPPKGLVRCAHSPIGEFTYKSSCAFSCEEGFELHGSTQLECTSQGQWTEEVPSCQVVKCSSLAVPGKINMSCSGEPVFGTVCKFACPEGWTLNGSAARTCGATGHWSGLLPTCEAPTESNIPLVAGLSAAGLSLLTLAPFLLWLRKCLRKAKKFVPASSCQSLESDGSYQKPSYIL
Sequence of Retinoic acid receptor RXR-alpha (Homo sapiens) (P19793 whole entry, looked up, the tested form may be a part): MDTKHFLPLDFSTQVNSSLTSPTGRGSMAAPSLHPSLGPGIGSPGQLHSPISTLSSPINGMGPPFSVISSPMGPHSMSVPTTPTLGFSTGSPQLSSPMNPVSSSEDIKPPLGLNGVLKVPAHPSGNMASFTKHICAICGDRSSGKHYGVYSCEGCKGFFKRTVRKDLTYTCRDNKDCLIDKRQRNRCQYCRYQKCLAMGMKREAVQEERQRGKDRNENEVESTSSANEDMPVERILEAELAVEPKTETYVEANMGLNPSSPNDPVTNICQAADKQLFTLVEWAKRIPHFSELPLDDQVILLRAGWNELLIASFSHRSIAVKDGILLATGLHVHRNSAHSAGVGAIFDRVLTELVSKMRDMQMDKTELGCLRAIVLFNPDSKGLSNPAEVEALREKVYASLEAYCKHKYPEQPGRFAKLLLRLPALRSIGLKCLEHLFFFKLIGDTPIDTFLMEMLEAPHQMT

`Cc1ccc(S(=O)(=O)OCC(F)(F)C(F)(F)C(F)(F)C(F)(F)C(F)(F)C(F)F)cc1`: the outcome in assay [1], in assay [2], in assay [4], in assay [5], in [6] and in [7] was inactive. Besides, the result in assay [8], in [9], in assay [10], in [12], in assay [13] and in [14] was inactive. Also, the result in assay [15] was inactive. Moreover, the half-maximal activity concentration (AC50) in assay [3] was 7.9 µM (active); in assay [4] it was 33.4 µM (active); in [5], 44.8 µM (active); in assay [11], 45.5 µM (active) and 38.1 µM (active); in assay [12], 18.2 µM (active).

Take `Oc1ccc(Nc2ccccc2)cc1`: the molecule was called inactive in assay [1], in assay [2], in assay [3], in [16], in [6] and in [9]. Further, the molecule was called inactive in assay [10], in assay [11], in assay [12], in assay [17], in assay [13] and in [14]. Further, the outcome in [18] and in assay [15] was inactive. Moreover, the concentration at half-maximal activity (AC50) in assay [4] was 20 µM (active); in [5], 13.4 µM (active); in [7] it was 9.6 µM (active); in [8], 20 µM (active).

As to `CCCCCCCCC(F)(F)C(F)(F)C(F)(F)C(F)(F)C(F)(F)C(F)(F)F`, the call in [19], in assay [2], in assay [4], in assay [5], in assay [6] and in assay [7] was inactive. Further, the result in [8], in assay [20], in assay [9], in assay [10], in [11] and in assay [12] was inactive. The outcome in assay [13], in [14], in assay [18] and in assay [15] was inactive. Further, the AC50 in [3] was 21.2 µM (active).

As for `O=C(O)C=C(C(F)(F)F)C(F)(F)F`, the molecule was called inactive in assay [19], in [2], in assay [3], in assay [16], in [5] and in assay [6]. Further, the outcome in [7], in assay [9], in assay [10], in [11], in assay [12] and in assay [14] was inactive. In addition, the outcome in [15] was inactive. In addition, the AC50 is 15.3 µM (active) and 5.95 µM (active) in [4]; 30 µM (active) and 47.7 µM (active) in [8]; 22.4 µM (active) and 21.1 µM (active) in assay [13].

Consider `C=CC(=O)OCC(F)(F)C(F)(F)C(F)(F)C(F)(F)COC(=O)C=C`, for which the outcome in assay [19], in assay [2], in [16], in assay [10], in assay [18] and in assay [15] was inactive. Also, the AC50 in assay [3] is 1.1 µM (active); in assay [4], 35.8 µM (active) and 38.1 µM (active); in assay [5] it was 20.2 µM (active) and 25.4 µM (active); in [6], 33.8 µM (active) and 22.1 µM (active); in [7] it was 49.4 µM (active) and 49 µM (active); in assay [8] it was 17.2 µM (active) and 18.1 µM (active). In addition, the half-maximal activity concentration (AC50) in [20] is 23.6 µM (active) and 44.4 µM (active); in [9], 23.5 µM (active) and 26.4 µM (active); in assay [11], 34.8 µM (active) and 24.8 µM (active); in [12], 20.4 µM (active) and 20.5 µM (active); in [13], 20.6 µM (active) and 28.9 µM (active); in assay [14], 47.1 µM (active) and 44.8 µM (active).

`C=CC(=O)OCC(F)(F)C(F)(F)C(F)(F)C(F)(F)C(F)(F)C(F)(F)C(F)(F)F`: the molecule was classed as inactive in assay [1], in assay [3], in [4], in assay [5], in assay [6] and in [7]. For the same molecule, the result in assay [8], in [20], in assay [9], in assay [10], in assay [11] and in assay [12] was inactive. For the same molecule, the outcome in assay [13], in assay [14] and in assay [15] was inactive.

The term AC50 denotes the midpoint of the concentration-response curve, whichever way the signal moves.
